Assay results taken from the supplement of paper PMC8540655.
Unmarked numbers belong to inactive results.

System: Aedes aegypti larvae
Experiment: larval motility relative to same well at 0 h (fraction); higher = more motile (less active compound), active = 0.4 or less
Conditions: 10 µM
Outline: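 Aedes aegypti larvae were hatched at 25 °C in pond salt solution with yeast, collected after 18–24 h, and dispensed at about 10 per well (100 µL) in 96-well plates. Compounds were tested at 10 µM in 1% v/v DMSO, and each plate carried solvent and larvicide control wells. INVAPP movies of 200 frames at 100 ms intervals were recorded at 0, 2 and 24 h, and each value is the median of three independent larval batches. Relative motility is each well's score divided by that same well's starting score.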

Row | SMILES | larval motility (2 h) | larval motility (24 h)
1 | Nc1nc(-c2ccccc2)nc2c1ncn2[C@@H]1O[C@H](COS(=O)(=O)NC(=O)c2ccccc2O)[C@@H](O)[C@H]1O | 0.842 | 1.04
2 | O=C(CCc1ccc2c(c1)OCO2)NCc1ccc(-c2ccccc2F)cc1 | 0.778 | 0.677
3 | O=C1C=C(c2ccccc2)S(=O)(=O)c2ccccc21 | 0.748 | 1.01
4 | CC1(C)[C@H](C(=O)O)N2C(=O)C[C@H]2S1(=O)=O | 0.965 | 1.35
5 | CSc1ccc2c(c1)C(N1CCN(C)CC1)Cc1ccccc1S2 (configuration not stated) | 1.08 | 0.827
6 | CCC(C)n1ncn(-c2ccc(N3CCN(c4ccc(OCC5COC(Cn6cncn6)(c6ccc(Cl)cc6Cl)O5)cc4)CC3)cc2)c1=O (configuration not stated) | 0.656 | 0.571
7 | Cc1ccc(Oc2ccccc2-c2csc(NC3=NCCCN3)n2)c(C)c1 | 0.774 | 0.786
8 | CCO/N=C/c1ccc(OCCCCN2CCN(c3ccncc3)C2=O)cc1 | 1.36 | 1.3
9 | Nc1ccc2oc(=O)ccc2c1I | 0.518 | 0.509
10 | CCc1cc(Nc2cc(=O)n(CCN3CCN(C(=O)c4ccccc4)CC3)c(=O)[nH]2)ccc1C | 1.11 | 1.07
11 | CCCCCCCCCN1C[C@@H](O)[C@H](O)[C@@H](O)[C@@H]1CO | 0.996 | 1.3
12 | Cc1cccc(C)c1C(=O)Nc1nc(-c2ccccn2)cc2ccccc12 | 0.564 | 1.01
13 | C[C@@H](NC(=O)c1cccc(-c2c[nH]c(-c3cc4ccccc4cn3)n2)c1)c1ccc(F)cc1 | 0.628 | 0.997
14 | O=C(O)c1sccc1S(=O)(=O)n1ccc2cc(Br)ccc21 | 0.657 | 0.741
15 | OCCC#Cc1nc(-c2ccc(F)cc2)c(-c2ccncc2)n1CCCc1ccccc1 | 0.457 | 0.301 (active)
16 | CCc1ccccc1OCCN1CCCCCC1 | 1.18 | 1.21

Row | SMILES | larval motility (2 h) | larval motility (24 h)
17 | CC1(C)CC(NC(=O)C(=O)Nc2ccc(Cl)cc2)CC(C)(C)N1 | 0.977 | 0.896
18 | O=c1cc(OCc2ccccc2)ccn1Cc1ccccc1 | 1.27 | 1.69
19 | CN(C)CCCNC(=O)c1ccc(-c2cc(O)c3ncccc3c2)cc1 | 0.79 | 0.683
20 | O=[N+]([O-])c1ccc2c(CCc3c[nH]c4ccccc34)c[nH]c2c1 | 1.12 | 0.813
21 | CCc1ccc(C2CC(C(F)(F)F)n3ncc(C(=O)NCc4ccc(OC)cc4)c3N2)cc1 (configuration not stated) | 0.923 | 1.29
22 | CC(C)(C)c1cc(CCC(=O)N2CCC2)cc(C(C)(C)C)c1O | 0.769 | 0.774
23 | O=C(c1ccccc1)N1CCN(c2ccccc2NC(=O)C(Cl)(Cl)Cl)CC1 | 1.33 | 0.669
24 | NS(=O)(=O)c1ccc(NC(=O)NC(c2ccccc2)c2ccccc2)cc1 | 0.491 | 0.689
25 | O=C(Nc1ccccc1)N(Cc1cc(Br)ccc1O)c1ccc(F)cc1 | 0.646 | 1.02
26 | O=C(Cc1ccccc1F)Nc1nc2ccccc2[nH]1 | 0.888 | 0.669
27 | Cc1cc(C2CCCCC2)n(O)c(=O)c1 | 0.66 | 1.09
28 | O=C(c1nc2c(C(F)(F)F)cc(C3CC3)cn2c1Cl)N1CCN([C@H]2CC[C@H](O)CC2)C(=O)C1 | 0.697 | 0.894
29 | COc1ccc(COc2cc3oc(=O)c4cc(C(C)O)ccc4c3cc2OC)cc1 (configuration not stated) | 1.02 | 1.2
30 | COc1cc(C)c2c(Oc3cccc(C(F)(F)F)c3)c(OC)cc(NC(C)CCCN)c2n1 (configuration not stated) | 0.654 | 0.385 (active)
31 | CC(=O)N1CCN(c2ccc(OCC3COC(Cn4ccnc4)(c4ccc(Cl)cc4Cl)O3)cc2)CC1 (configuration not stated) | 0.527 | 1.14
